Experimental data: PubChem BioAssay AID1347076 (National Center for Advancing Translational Sciences (NCATS), 2019)
Screen size: about 400,000 compounds; about 13,000 (3.2%) were called active. Roughly 18% stayed inconclusive and do not appear here. The list comes from a sample in which actives are over-represented; it also holds similar structures and randomly drawn compounds. A number with no mark means an inactive call. The call rests on the fitted dose curve; in most records, active means well fitted cell-killing curve with a large enough effect; inconclusive means small, poorly fitted or top-dose-only effect, or effect the other way; inactive means flat fitted curve, though single readings scatter.

Experiment: qHTS assay for MDR1-selective chemotherapeutics: Primary screen using the drug-selected MDR subline cells KB-V1
Conditions: KB-V1 MDR cells viability, CellTiter-Glo, 72 h; series mostly up to 46.1 µM; activity change, negative = cytotoxicity: at the top concentration
From the text: A prime difficulty in effectively treating cancer is the development of cellular resistance to multiple structurally unrelated anticancer drugs, a phenomenon known as multidrug resistance (MDR). […] Numerous strategies to overcome P-gp-mediated MDR have been explored, including the design of drugs that evade recognition and efflux, and development of inhibitors to block efflux and restore drug accumulation. […] An alternative approach is to exploit resistance by identifying drugs that target MDR cells over the non-resistant parental cells from which they were selected. […] The development of MDR1-selective agents represents a new strategy for resolving multidrug resistance, as it remains a long-standing clinical challenge for cancer chemotherapy.
Our goal is to identify compounds that selectively kill P-gp-expressing MDR cells. We will identify MDR1-selective compounds by comparing toxicity of compounds in the screening library against parental, drug-naive (KB-3-1) adenocarcinoma cells as well as their drug-selected MDR sub-line (KB-V1). The differential toxicity of compounds against these two cell lines will be used to identify MDR1-selective compounds, whose cytotoxicity is potentiated, rather than diminished, by P-gp expression. This assay will be utilized to conduct a quantitative high-throughput screen (qHTS) in collaboration with the NIH Chemical Genomics Center to identify selective agents, and probe hits arising from the screen will be validated using secondary assays and characterized through a well-established follow-up research program. This screen was run against the entire NCGC library collection of about 400,000 compounds.
NIH Molecular Libraries Probe Production Network [MLPCN]
NIH Chemical Genomics Center [NCGC]
PI: Michael Gottesman, National Cancer Institute, NIH
Briefly, 5 microL of media containing either KB-V1 cells (columns 1-2, 4-48) are dispensed into Greiner white, treated solid-bottom 1536-well assay plates (media-only control is added to column 3). Compounds are then transferred via Kalypsys pin tool equipped with 1536-pin array (10 nL slotted pins, V&P Scientific, San Diego, CA). Following addition of compound, the plates are incubated at 37 degrees C for 72 hours. CellTiter-Glo (2.5 µL/well) is then added, and the plates are read in a ViewLux reader (Perkin-Elmer, clear luminescence filter, 1 second exposure, 1x binning) following a 10 minute incubation. All cells are dispensed in DMEM phenol-red free media containing 10% FBS.
Library plates were screened starting from the lowest and proceeding to the highest concentration. Vehicle-only plates, with DMSO being pin-transferred to columns 5-48, will be inserted uniformly at the beginning and the end of each library in order to monitor and record any shifts in the background, which can be affected by reagent dispensers or loss in enzyme activity over time. Screening data will be corrected, normalized, and concentration-effect relationships will be derived by using publicly-available NCGC, NCATS curve fitting algorithms (http://ncgc.nih.gov/pub/openhts).
On the % scale 0 is the no-effect control and ±100 the full control effect; potency means the concentration at half of the fitted maximal effect.

Row | SMILES | activity change, negative = cytotoxicity [%] | Potency
1 | O=C(NC1CCCC1)C1c2ccccc2OCC(=O)N1CC(F)(F)F (stereo unspecified) | -2.65 | –
2 | CCCCN1C(=O)C(CC(=O)NC(c2ccccc2)c2ccccc2)CC(C(=O)N2CCOCC2)=C1C (stereo unspecified) | -12.8 | –
3 | CC1(C(=O)NCc2ccc3c(c2)OCO3)CCN1C(=O)Cc1cccs1 (stereo unspecified) | 2.58 | –
4 | Cc1ccn2c(-c3csc(Nc4ccc(C(=O)O)cc4)n3)c(C)nc2c1 | -1.24 | –
5 | Clc1ccc(-n2nnnc2CN2CCCCC2)cc1Cl | – | 13 µM (active)
6 | COc1ccc(-c2csc(-c3c(N)c(C(=O)c4ccc(OC)c(OC)c4)n4ccccc34)n2)cc1 | 10.1 | –
7 | O=C(NCc1ccccn1)C1CCN(S(=O)(=O)c2ccc(Br)cc2)CC1 | 5.38 | –
8 | Cc1ccc(CNC(=O)CN2CCN(Cc3ccc(Cl)cc3)C2=O)cc1 | -13 | –
9 | Cc1ccc(-c2cnc(C(O)c3cc(Cl)cc(Cl)c3)[nH]2)cc1 (stereo unspecified) | -1.01 | –
10 | CCc1nc2ccc(C(=O)NCCNC(C)=O)cn2c1N(CC)Cc1cccc(Br)c1 | 5.36 | –
11 | CCOC(=O)c1nnn(CC(=O)Nc2cccc(F)c2)c1C(=O)OCC | 13.5 | –
12 | CN(C)C(CNC(=O)c1cc2ccccc2o1)c1ccccc1 (stereo unspecified) | – | 16.4 µM (active)
13 | O=C(c1ccco1)N(Cc1cccs1)c1ccc(O)cc1 | -11.9 | –
14 | CCc1nc2c(OCCOc3ccccc3)cccn2c1N(C)C(=O)c1ccccc1F | -2.19 | –
15 | CCCS(=O)(=O)NC(=O)C1(C)CCCN(C(=O)c2cc(C)on2)C1 (stereo unspecified) | 4.37 | –
16 | CCOc1ccc2[nH]c(=O)c(CN(Cc3nnnn3Cc3ccccc3)CC3CCCO3)cc2c1 (stereo unspecified) | -14.2 | –
17 | Cc1cccc2cc(CN(C(=O)c3cccs3)c3ccccc3)c(=O)[nH]c12 | – | 23.1 µM (active)
18 | COc1ccccc1-n1c(-c2ccc(C)cc2)cn2c3c(=O)n(C)c(=O)n(C)c3nc12 | 27.5 | –
19 | Cc1ccc(CSc2ccc(S(=O)(=O)N3CCCCC3)cn2)cc1 | 2.58 | –
20 | Cc1cccc(N2CCN(Cc3c(C)n(C)n(-c4ccccc4)c3=O)CC2)c1C | – | 18.4 µM (active)
21 | Cc1ccc(-c2nc(COC(=O)c3c(C)noc3C)cs2)cc1 | – | 23.1 µM (active)

Row | SMILES | activity change, negative = cytotoxicity [%] | Potency
22 | C[C@@H]1CN([C@H](C)CO)S(=O)(=O)c2ccc(C#C[C@@H](C)O)cc2O[C@@H]1CN(C)Cc1ccc(-c2ccccc2)cc1 | -1.21 | –
23 | O=c1c2ccccc2nc(N/N=C/c2ccccc2)n1O | -11.6 | –
24 | O=C(CCNS(=O)(=O)c1ccc(Br)cc1)NCC1CCCO1 (stereo unspecified) | -30.8 | –
25 | Cn1nnc2c(N3CCN(c4ccccc4)CC3)ncnc21 | -12.8 | –
26 | CN(CC(=O)Nc1ccccc1F)S(=O)(=O)c1ccc2c(c1)c(=O)n(C)c(=O)n2C | -0.676 | –
27 | COc1ccc(-n2nc3c(c2NC(=O)Cc2cccc(C)c2)CS(=O)C3)cc1 (stereo unspecified) | -2.57 | –
28 | Cc1ccc(S(=O)(=O)NCc2nc3ccccc3c(=O)n2N)cc1 | 4.72 | –
29 | O=C(NCc1ccccc1)C1CNCC(C(=O)NCc2ccccc2)C1 (stereo unspecified) | 19.2 | –
30 | N=c1c2c3c(sc2ncn1CCCN1CCOCC1)CCCCC3 | – | 8.2 µM (active)
31 | Cc1c(Cl)cnc(NC(=O)COC(=O)c2ccc(S(=O)(=O)NCc3ccco3)cc2)c1Cl | -7.05 | –
32 | CCOC(=O)c1ccc(-c2ccc3ncnc(N(C)Cc4sccc4C)c3c2)o1 | -3.7 | –
33 | CC(=NNC(N)=O)C1CC2CCC1CC2 (stereo unspecified) | -4.44 | –
34 | Cc1ccc2[nH]c(=O)c(COC(=O)c3ccccn3)cc2c1 | – | 16.4 µM (active)
35 | CCc1nc2c(OCC(=O)C(C)(C)C)cccn2c1N(C)C(=O)c1ccccc1F | -2.89 | –
36 | COc1cccc(CNc2nc(NCc3cccs3)nc3ccsc23)c1 | -10.1 | –
37 | CC[C@H]1CN2CCc3cc(OC)c(OC)cc3[C@@H]2C[C@@H]1C[C@H]1NCCc2cc(OC)c(OC)cc21 | – | 5.17 µM (active)
38 | CCN1CCN(c2ccc(/C=C/c3ccnc4ccccc34)cc2)CC1 | 0 | –
39 | CCc1nc2ccc(C(=O)N3CCN(c4cc(Cl)ccc4C)CC3)cc2nc1CC | 0 | –
40 | Cc1ccc2[nH]c(=O)c(CN(CC3COCCO3)C(=O)Nc3ccccc3C)cc2c1 (stereo unspecified) | -18.7 | –
41 | COC(=O)[C@]12CCCCC=C1N(Cc1ccc3c(c1)OCO3)C(=O)[C@H](CC(=O)N1CCOCC1)C2 | -24.6 | –
42 | C[C@@H]1CN([C@H](C)CO)C(=O)c2cc(Br)cnc2O[C@@H]1CN(C)Cc1cncnc1 | -10.7 | –

Row | SMILES | activity change, negative = cytotoxicity [%] | Potency
43 | Cc1c(Cl)cccc1NC(=O)Nc1ccc(C(=O)N2CCCC2)cc1 | – | 16.4 µM (active)
44 | O=[N+]([O-])c1ccc(NCCCN2CCOCC2)c(Cl)c1 | -4.73 | –
45 | O=C(CCn1ccc2cc(S(=O)(=O)N3CCCC3)ccc21)NCc1cccc(Cl)c1 | 0.918 | –
46 | C/C(=C\c1ccccc1)C1NC(=O)c2c(sc3c2CCCC3)N1 (stereo unspecified) | 0 | –
47 | COc1cc2ccccc2cc1C(=O)Nc1ccc(S(=O)(=O)Nc2cc(C)on2)cc1 | -2.9 | –
48 | O=C(Nc1ccccn1)C1CCN(S(=O)(=O)c2ccc3c(c2)OCCO3)CC1 | -5.52 | –
49 | COc1cc(CN2CCCN(C)CC2)c([N+](=O)[O-])cc1OC | 0 | –
50 | O=C(CCn1c(SCC(=O)c2ccccc2)nc2ccccc2c1=O)NCc1ccc(F)cc1 | – | 7.31 µM (active)
51 | NC(=O)C1CCN(C(=O)c2cccc(NC(=O)c3nsc4ccccc34)c2)CC1 | 0 | –
52 | Cc1ccc(S(=O)(=O)N2CCOCC2)cc1C(=O)NCc1ccc(F)cc1 | 0.614 | –
53 | COCCOCCn1cnc2ccccc21 | -0.954 | –
54 | O=C(NCc1ccccc1)C1c2ccccc2OCC(=O)N1CCCN1CCOCC1 (stereo unspecified) | 0 | –
55 | CCOC(=O)c1cccc(NC(=O)C(Cc2ccccc2)NS(=O)(=O)c2cccc3nsnc23)c1 (stereo unspecified) | -8.85 | –
56 | CC(=O)Nc1ccc(NC(=O)CSCc2cnn(-c3ccccc3)c2-n2cccc2)cc1 | -13.4 | –
57 | COc1ccc(Nc2ncnc3ccc(Br)cc23)c(OC)c1 | 0.531 | –
58 | CC(C)C1CC2=C(C(=O)OC(C)(C)O2)C(c2ccc(F)cc2)O1 (stereo unspecified) | 5.18 | –
59 | O=C(OCc1ccccc1)N1CCC2CC1c1ccc(-c3ccc4c(c3)OCO4)cc12 (stereo unspecified) | -16 | –
60 | O=S(=O)(N1CCOCC1)N1CCN(c2ccccc2F)CC1 | -16.5 | –
61 | CCOC(=O)N1CCN(C(=O)c2ccccc2N(Cc2ccccc2)S(=O)(=O)c2ccc(OC)cc2)CC1 | – | 20.6 µM (active)
